# Reference: the supplement of paper PMC10338343
# ± gives the standard deviation.
# System: MILI (PIWIL2) piRISC loaded with L1MC piRNA (26 nt)
# Test: pre-steady-state target cleavage rate (min^-1); guide: L1MC piRNA 5'p-UAACUAAAUACUAUGCAAGCUGUAGG; MIWI and MILI are mouse PIWI proteins and EfPiwi is from a freshwater sponge; tags in brackets are library labels; higher = faster piRNA-guided slicing of the target
# Conditions: auxiliary factor: 500 nM mouse GTSF1
# Outline: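 The pre-steady-state cleavage rate was derived from a burst-and-steady-state fit of Cleave-'n-Seq data. For these assays, 1 nM active affinity-purified piRISC loaded with a single synthetic guide was mixed with […] a transcribed, DNA-blocked target RNA library in HEPES–potassium acetate buffer at 33 °C, with or without 500 nM GTSF1 partner protein, for 0–8 or 0–960 min. Sequencing counts of uncleaved targets were normalised to depth and to weakly complementary targets, and k3 was capped at 0.0001 min^-1 after three trials were pooled.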
# 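Also: 1 nM active piRISC with 0.1 nM target library at 33 °C single turnover.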
row,Sequence,pre-steady-state target cleavage rate
1,UCCUGGAUGUCCUUGCAUAGUAAUUAGUUA,0.111 ± 0.019
2,UCCUCCUAGAGCAUGCAUAGUAUUUAGUUA,0.2 ± 0.019
3,UCCUGGUUCAGCUUGCAUAGAAUUUAGUUA,0.0374 ± 0.011
4,UCCUGGAUGUCGUUGUAUAGUAUUUAGUUA,0.151 ± 0.017
5,UCCUGGUACAGCUUGGAUAGUUUUUAGUUA,0.0597 ± 0.014
6,UCCUGGAUGUCGUUGCAUAGUAUUUAGUCUA,0.013 ± 0.0062
7,UCCUGGAUGUCCUUGCGUAGUAUUUAGUUA,0.0231 ± 0.0068
8,UCCUGGUACAGCUUCGUUAGUAUUUAGUUA,0.128 ± 0.013
9,UCCUGGUACAGCUUGCAUUGAAUUUAGUUA,0.047 ± 0.015
10,UCCUGCAACAGCUUGGAUAGUAUUUAGUUA,0.251 ± 0.011
11,UCCUGGAUGUCGUUGCGUAGUAUUUAGUUA,0.0164 ± 0.0059
12,UCCUGGAUGUCGAAGCAUAGUAUAUUAGUUA,0.0302 ± 0.0085
13,UCCUGGAUGUCGAAGCAUAGUAUUUUAGUUA,0.0433 ± 0.01
14,UCCUGGUACAGCUUGCAUACUAUUUAGUUA,0.104 ± 0.024
15,UCCUGGAACUGCUUGCAUAGUAUUUACUUA,0.0984 ± 0.027
16,UCCUCCUACAGCUUGCAUUGUAUUUACUUA,0.145 ± 0.021
17,UCCUGGAUGUCCUUGCUUACUAUUUAGUUA,0.016 ± 0.0064
18,UCCUGGUACAGCUUCGAUAGUAUUUAGUAA,0.26 ± 0.046
19,UCCUGGAUGUCCUAGCAUAGUAUUUAGUUA,0.0817 ± 0.015
20,UCCUGGAUGUCGAUGCAUAGUAUAUAGUUA,0.143 ± 0.028

row,Sequence,pre-steady-state target cleavage rate
1,UCCUGGAUGUGCUUGCAAAGUUUUUAGUUA,0.00595 ± 0.0038
2,UCCUGGAUGUGCAUGCUUAGUAUUUAGUUA,0.0349 ± 0.011
3,UCCUGGAUGUCCUUGCAUAGUAAUAAGUUA,0.0367 ± 0.013
4,UCCUGGAUGUCGAUGCAUAGUAUUUAGUCA,0.111 ± 0.02
5,UCCUGGAACAGCUUGGAUAGUAUUUAGUUA,0.27 ± 0.013
6,UCCUCCUACAGCUUGCUAGUAUUUAGUUA,0.037 ± 0.013
7,UCCUGCUACAGCUUGCAUUGUUUUUAGUUA,0.0212 ± 0.007
8,UCCUGGAUCAGCAAGCAUAGUAUUUAGUAA,0.196 ± 0.016
9,UCCUGGUACAGCUUGGAUAGUAUUAAGUUA,0.174 ± 0.038
10,UCCUGGAUGAGCUUGCAUAGUAUUUAGUUA [g2:g21:cont:t1A],0.244 ± 0.014
11,UCCUGGUACAGCUUGCAUAGUAUUAGUUA,0.327 ± 0.053
12,UCCUGGUACAGGUUGCAUAGUAUAUAGUUA,0.42 ± 0.089
13,UCCUGGAUGUCGAAGCAUAGUAUUUAGUCA,0.0245 ± 0.0057
14,UCCUGGAUGUCGUUGCACAGUAUUUAGUUA,0.0899 ± 0.011
15,UCCUGGAUGUCGUUGCAAAGUAUUUAGUUA,0.0181 ± 0.0047
16,UCCUGGUACAGCUUGAUAGUAUUUAGUUA,0.0803 ± 0.011
17,UCCUGGAUGACCUUGCAUAGUAUUAAGUUA,0.141 ± 0.022
18,UCCUGGAUGUCCUUGCAAAGUUUUUAGUUA,0.0117 ± 0.0048
19,UCCUGGAUGUGCUUGCACAGUAUUUAGUUA,0.13 ± 0.01

# Same assay, conditions: auxiliary factor: none (no GTSF1)
row,Sequence,pre-steady-state target cleavage rate
1,UCCUGGAUGUCCUUGCAUAGUAAUUAGUUA,0.00618 ± 0.0018
2,UCCUCCUAGAGCAUGCAUAGUAUUUAGUUA,0.00564 ± 0.0018
3,UCCUGGUUCAGCUUGCAUAGAAUUUAGUUA,0.003 ± 0.0029
4,UCCUGGAUGUCGUUGUAUAGUAUUUAGUUA,0.0105 ± 0.0023
5,UCCUGGUACAGCUUGGAUAGUUUUUAGUUA,0.00594 ± 0.0035
6,UCCUGGAUGUCGUUGCAUAGUAUUUAGUCUA,0.00433 ± 0.0036
7,UCCUGGAUGUCCUUGCGUAGUAUUUAGUUA,0.0122 ± 0.0025
8,UCCUGGUACAGCUUCGUUAGUAUUUAGUUA,0.00406 ± 0.0022
9,UCCUGGUACAGCUUGCAUUGAAUUUAGUUA,0.00399 ± 0.0037
10,UCCUGCAACAGCUUGGAUAGUAUUUAGUUA,0.00806 ± 0.0021
11,UCCUGGAUGUCGUUGCGUAGUAUUUAGUUA,0.00779 ± 0.0026
12,UCCUGGAUGUCGAAGCAUAGUAUAUUAGUUA,0.00411 ± 0.0026
13,UCCUGGAUGUCGAAGCAUAGUAUUUUAGUUA,0.00324 ± 0.0028
14,UCCUGGUACAGCUUGCAUACUAUUUAGUUA,0.00577 ± 0.0035
15,UCCUGGAACUGCUUGCAUAGUAUUUACUUA,0.00292 ± 0.0023
16,UCCUCCUACAGCUUGCAUUGUAUUUACUUA,0.00286 ± 0.0022
17,UCCUGGAUGUCCUUGCUUACUAUUUAGUUA,0.00305 ± 0.0023
18,UCCUGGUACAGCUUCGAUAGUAUUUAGUAA,0.00305 ± 0.0029
19,UCCUGGAUGUCCUAGCAUAGUAUUUAGUUA,0.00379 ± 0.002
20,UCCUGGAUGUCGAUGCAUAGUAUAUAGUUA,0.00598 ± 0.0024

row,Sequence,pre-steady-state target cleavage rate
1,UCCUGGAUGUGCUUGCAAAGUUUUUAGUUA,0.0065 ± 0.0023
2,UCCUGGAUGUGCAUGCUUAGUAUUUAGUUA,0.0103 ± 0.0032
3,UCCUGGAUGUCCUUGCAUAGUAAUAAGUUA,0.00284 ± 0.0025
4,UCCUGGAUGUCGAUGCAUAGUAUUUAGUCA,0.00347 ± 0.0027
5,UCCUGGAACAGCUUGGAUAGUAUUUAGUUA,0.0119 ± 0.0026
6,UCCUCCUACAGCUUGCUAGUAUUUAGUUA,0.00462 ± 0.0021
7,UCCUGCUACAGCUUGCAUUGUUUUUAGUUA,0.00289 ± 0.0028
8,UCCUGGAUCAGCAAGCAUAGUAUUUAGUAA,0.00292 ± 0.0028
9,UCCUGGUACAGCUUGGAUAGUAUUAAGUUA,0.00474 ± 0.0033
10,UCCUGGAUGAGCUUGCAUAGUAUUUAGUUA [g2:g21:cont:t1A],0.0101 ± 0.0024
11,UCCUGGUACAGCUUGCAUAGUAUUAGUUA,0.00515 ± 0.003
12,UCCUGGUACAGGUUGCAUAGUAUAUAGUUA,0.00855 ± 0.0029
13,UCCUGGAUGUCGAAGCAUAGUAUUUAGUCA,0.00315 ± 0.0019
14,UCCUGGAUGUCGUUGCACAGUAUUUAGUUA,0.00642 ± 0.0028
15,UCCUGGAUGUCGUUGCAAAGUAUUUAGUUA,0.00739 ± 0.0022
16,UCCUGGUACAGCUUGAUAGUAUUUAGUUA,0.00786 ± 0.0031
17,UCCUGGAUGACCUUGCAUAGUAUUAAGUUA,0.00338 ± 0.0027
18,UCCUGGAUGUCCUUGCAAAGUUUUUAGUUA,0.00553 ± 0.0019
19,UCCUGGAUGUGCUUGCACAGUAUUUAGUUA,0.00631 ± 0.0022
